Measurements reported in PubChem BioAssay (Tox21).
Inconclusive results are not listed. Values without a mark were called inactive. Activity calls are given as the source filed them. Calls follow the shape of the dose curve; as a rule, active = well fitted inhibition curve with a large enough effect in the signal ratio in the repeat runs (not every such curve was filed as active); inconclusive = weak or mixed curves; inactive = flat fitted curve, though single readings scatter; the % refers to the signal ratio.

Target: Progesterone receptor (Homo sapiens) (UniProt P06401)
Sequence (P06401 whole entry, looked up): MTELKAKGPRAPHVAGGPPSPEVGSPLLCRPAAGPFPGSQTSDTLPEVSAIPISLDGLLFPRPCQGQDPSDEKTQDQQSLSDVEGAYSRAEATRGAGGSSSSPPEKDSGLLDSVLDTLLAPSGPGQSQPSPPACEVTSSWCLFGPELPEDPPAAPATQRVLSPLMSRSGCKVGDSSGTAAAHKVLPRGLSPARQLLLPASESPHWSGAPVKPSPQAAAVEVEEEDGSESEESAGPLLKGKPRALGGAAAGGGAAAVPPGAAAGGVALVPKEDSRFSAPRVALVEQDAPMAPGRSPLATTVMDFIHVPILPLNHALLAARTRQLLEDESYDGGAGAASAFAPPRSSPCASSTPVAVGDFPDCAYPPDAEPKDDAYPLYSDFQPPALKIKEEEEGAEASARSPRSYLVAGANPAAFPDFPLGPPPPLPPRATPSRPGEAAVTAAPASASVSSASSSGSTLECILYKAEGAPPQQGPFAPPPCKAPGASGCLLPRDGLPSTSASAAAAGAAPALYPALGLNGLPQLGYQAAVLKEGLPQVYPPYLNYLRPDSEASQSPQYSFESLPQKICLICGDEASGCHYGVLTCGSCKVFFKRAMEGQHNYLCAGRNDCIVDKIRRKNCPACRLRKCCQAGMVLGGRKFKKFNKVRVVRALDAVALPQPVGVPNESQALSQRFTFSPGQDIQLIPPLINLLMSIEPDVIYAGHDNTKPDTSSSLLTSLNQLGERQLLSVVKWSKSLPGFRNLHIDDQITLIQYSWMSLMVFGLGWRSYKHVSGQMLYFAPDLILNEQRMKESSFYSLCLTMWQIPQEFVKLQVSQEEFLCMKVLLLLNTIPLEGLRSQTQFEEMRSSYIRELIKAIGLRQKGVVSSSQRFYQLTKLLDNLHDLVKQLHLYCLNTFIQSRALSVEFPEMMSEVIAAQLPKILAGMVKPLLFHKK
Experiment: qHTS assay to identify small molecule antagonists of the progesterone receptor (PR) signaling pathway (AID 1346795)
Conditions: PR-UAS-bla HEK293T, beta-lactamase FRET ratio, 16 h; series mostly up to 92.4 µM; activity change, negative = inhibition: at the top concentration
Summary of the method: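 PR-UAS-bla HEK293T cells with beta-lactamase reporter under UAS control, in 2% charcoal-stripped FBS, treated with compounds plus 1 nM promegestone (R5020, final) for 16 hr at 37C. Read-out: FRET beta-lactamase substrate fluorescence after 2 hr at room temperature.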
% is scaled to controls: 0 for no effect and ±100 for the full control effect; potency is read from the fitted curve at half-maximal effect.

C=CCc1cc(S(=O)(=O)c2ccc(O)c(CC=C)c2)ccc1O was tested. Which Potency did it give?
The Potency was 27.3 µM (active).

With CC(C)(c1ccc(Oc2ccc(N)cc2)cc1)c1ccc(Oc2ccc(N)cc2)cc1 as the molecule, how does the Potency read?
Its Potency is 27.3 µM (active).

Which Potency does the source give for CC(Cc1ccc(O)c(O)c1)C(C)Cc1ccc(O)c(O)c1 (configuration not stated) here?
The Potency was 61.1 µM (active).

With O=C1CCC/C=C\CCCCCCCCCC1 as the molecule, how does the Potency read?
Its Potency is 48.6 µM (active).

CCOC(=O)[C@H](C)O was tested. Which “activity change, negative = inhibition” value did it give?
Its value is 2.11%.

How did the “activity change, negative = inhibition” value turn out when CC(C)(C)c1cc(CCC(=O)OCCSCCOC(=O)CCc2cc(C(C)(C)C)c(O)c(C(C)(C)C)c2)cc(C(C)(C)C)c1O was run?
Its value is -2.92% [at 42.5 µM].

With NCc1cccc(C2CCN(C(=O)c3ccc(C#Cc4ccccc4F)o3)CC2)c1 as the molecule, how does the Potency read?
The Potency was 68.6 µM (active).

Which Potency does the source give for COc1cc([C@@H]2c3cc4c(cc3[C@@H](O[C@@H]3O[C@@H]5CO[C@@H](C)O[C@H]5[C@H](O)[C@H]3O)[C@H]3COC(=O)[C@H]23)OCO4)cc(OC)c1O here?
The Potency was 24.1 µM (active).

With CCOC(=O)C1=NN(c2ccc(Cl)cc2Cl)C(C)(C(=O)OCC)C1 (configuration not stated) as the molecule, how does the Potency read?
Its Potency is 27.3 µM (active).

For CCCCCCCC/C=C\CCCCCCCC(=O)N(CCO)CCO, which Potency is on record?
The Potency was 43.1 µM (active).

How did the “activity change, negative = inhibition” value turn out when CC(C)=CCC[C@H](C)CC=O was run?
Its value is -0.749%.

Which “activity change, negative = inhibition” value does the source give for CCCCC/C=C\C=C\C(=O)OCC here?
Its value is -21.7%.

Which Potency does the source give for CCN(CC)c1ccc(N=Nc2ccccc2)cc1 here?
Its Potency is 19.3 µM (active).

With O=[N+]([O-])c1ccc(O)c2ncccc12 as the molecule, how does the Potency read?
Its Potency is 0.531 µM (active).

How did the “activity change, negative = inhibition” value turn out when CCCCCCCCCC[N+](C)(CCCCCCCCCC)CCC[Si](OC)(OC)OC was run?
The value was 5.11%.

How did the Potency turn out when CCOc1ccc([N+](=O)[O-])cc1 was run?
Its Potency is 27.7 µM (active).

With O=S(=O)(c1ccc(OCc2ccccc2)cc1)c1ccccc1O as the molecule, how does the Potency read?
Its Potency is 48.6 µM (active).
